PME-1 Maybr inh: inhibitors of human PME-1 in Maybridge library | Q9Y570 | recombinant PME-1, FP-Rh probe fluorescence polarization | inhibition, % at 9 µM | hit rate 0.5% among 16,000 | AID 2291; in the data active means inhibition above about 30%
Nox1 inh: blocks human NADPH oxidase 1 activity. HT29 cells, luminol chemiluminescence ROS. inhibition, % at 6.7 µM. hit rate 0.81% among 16,000
Target sequence (Q9Y5S8 whole entry, looked up): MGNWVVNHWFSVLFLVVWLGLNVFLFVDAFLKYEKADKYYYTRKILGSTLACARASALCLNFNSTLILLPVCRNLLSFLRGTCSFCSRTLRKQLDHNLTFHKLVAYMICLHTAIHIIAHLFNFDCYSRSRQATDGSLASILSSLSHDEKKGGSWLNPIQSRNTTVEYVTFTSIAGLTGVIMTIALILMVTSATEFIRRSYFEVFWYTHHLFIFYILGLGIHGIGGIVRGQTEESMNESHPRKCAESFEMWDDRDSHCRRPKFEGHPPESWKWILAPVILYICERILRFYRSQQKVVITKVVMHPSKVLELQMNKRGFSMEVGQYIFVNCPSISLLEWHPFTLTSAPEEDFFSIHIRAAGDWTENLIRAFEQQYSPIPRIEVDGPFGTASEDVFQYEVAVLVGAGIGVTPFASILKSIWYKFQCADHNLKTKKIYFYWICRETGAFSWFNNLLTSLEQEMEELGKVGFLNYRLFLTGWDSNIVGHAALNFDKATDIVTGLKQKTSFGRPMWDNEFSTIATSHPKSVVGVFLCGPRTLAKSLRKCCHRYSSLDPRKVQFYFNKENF
NOTCH agonist: NOTCH pathway agonism; hit rate 0.4% among 15,000; AID 434982; activation, % at 2.5 µM; NOTCH signaling luciferase reporter cells, luminescence; in the data active means activation above about 2.2%
Luminol counter: quenches luminol chemiluminescence in Nox1 counter-screen; HRP/luminol/H2O2 chemiluminescence counterscreen; inhibition, % at 6.7 µM; hit rate 0.4% among 16,000; AID 1823; further: reference of the scale not given here
Active calls of the source: *; . = no result shown. A selection: hits, their analogues and other compounds. The true share with any hit is near 2.1%. Unless noted, no stated cut-off is given here; in the data, active means inhibition above about 75%; inactive means the rest.

SMILES	PME-1 Maybr inh	Nox1 inh	NOTCH agonist	Luminol counter
C=CCn1c(SCC(=O)N2CCc3ccccc32)nnc1-c1ccc(Cl)cc1	-1	-30	0	-1
CCOC(=O)C1CCN(C(=O)Nc2c(-c3ccccc3)noc2C)CC1	-1	-16	2.7*	0
COC(=O)c1ccccc1NC(=S)Nc1ccc(Cl)cn1	6	18	0	98*
Cn1nc(-c2ccccc2)cc1NC(=O)Nc1cccs1	32*	-38	0	26
O=[N+]([O-])c1cc(C(F)(F)F)ccc1Oc1ccc2nonc2c1	1	29	0	0
NNC(=O)CSc1nc2cccnc2s1	8	76*	0	12
O=C(NNC(=O)c1cccc(C(F)(F)F)c1)c1ccncc1	5	-35	-1	3
N/C(=N\OC(=O)Nc1cccc(C(F)(F)F)c1)C1CSCCS1 (stereo unspecified)	1	-11	-1	-5
O=C(CCc1ccc(O)cc1)NNc1c([N+](=O)[O-])cc(C(F)(F)F)cc1[N+](=O)[O-]	5	28	0	-4
N#C/C(=C\Nc1ncccn1)C(=O)c1cccs1	-161	8	0	-3
CNC(=S)NNC(=O)c1cnn(-c2ccccc2)c1N	4	36	-1	15
O=S(=O)(Cc1ccc(F)cc1)Cc1noc(-c2ccc(F)cc2Cl)n1	1	-21	2.3*	-2
CCSc1nccc(C(F)(F)F)c1C(=O)Nc1c(C)cccc1C	2	-29	-1	6
CC1CC(NC(=S)NCCO)CC(C)(C)C1 (stereo unspecified)	-14	-8	1	6
CCOC(=O)c1cc(-c2ccccc2)n(-c2ccccc2)c1C	1	-8	0	11
O=c1ccc(-c2ccncc2)n[nH]1	4	-46	-1	-3
CN1CCN(C)c2c1c(=O)c2=O	3	-21	0	-7
COc1cc([N+](=O)[O-])c(OC)cc1SCC(=O)NNC(=S)Nc1ccc(F)cc1	9	21	0	83*
Cc1ccc2c(c1)CCCN2C(=O)c1cnn(-c2ccc(F)cc2)c1C	0	-41	0	-1
Cc1ccc2c(c1)CCCN2C(=O)c1sc2ccccc2c1Cl	5	-39	0	3
FC(F)(F)c1nnc(Nc2cccnc2)s1	4	-82	4.5*	-1
COc1ccc(C(N)=S)cc1[N+](=O)[O-]	4	2	1	1
O=C1C=C(I)C(=O)C=C1I	0	86*	0	2
CNC(=O)n1nc(C)c(Cc2csc3ccc(Cl)cc23)c1C	48*	-12	0	0
O=C(NNc1nc(-c2cccc([N+](=O)[O-])c2)cs1)c1ccccc1Cl	4	75*	0	1
SMILES	PME-1 Maybr inh	Nox1 inh	NOTCH agonist	Luminol counter
Cc1ccc(S(=O)(=O)C[C@H]2O[C@@H](n3cc(I)c(=O)[nH]c3=O)C[C@@H]2O)cc1	5	-59	0	0
CC(C)(C)OC(=O)N[C@@H](Cc1ccccc1)c1n[nH]c(=S)n1CC1CCCO1 (stereo partly specified)	7	14	0	97*
O=C(NCCNc1nccc(C(F)(F)F)n1)C1CC1	96*	5	1	-8
Cc1nn(C)c(C)c1NC(=O)/C(C#N)=C\N(C)C	2	-26	0	1
COc1ccc(Br)c(C(=O)/C(C#N)=N/Nc2ccc(F)cc2)c1	37*	40	-1	0
O=c1c(Nc2ccc(OC(F)(F)F)cc2)c(Nc2ccc(OC(F)(F)F)cc2)c1=O	30*	6	0	-4
Cn1c(-c2ccco2)n[nH]c1=S	-2	-36	-5	1
COC(=O)c1sccc1-c1ccc(CN2CCCc3cc(OC)ccc32)o1	10	94*	0	-30
CC(=O)c1ccc(Sc2cccc(C(F)(F)F)c2)c([N+](=O)[O-])c1	32*	-8	0	2
Cn1c(-c2ccccn2)n[nH]c1=S	1	-21	0	96*
Nc1ccc(C(=O)O)c2c(C(=O)O)cccc12	49*	29	0	25
CC(Nc1ccccc1)C1CC1 (stereo unspecified)	6	16	0	-4
COc1ccc(C(=O)N/N=C/c2cc(Cl)cc(Cl)c2O)cc1	-1	32	.	-3
CC(=O)Oc1ccc(OC(C)=O)c2c1C(=O)c1ccccc1C2=O	85*	73	0	14
O=C(CC(CC(=O)c1cccs1)c1ccccc1)c1ccccc1 (stereo unspecified)	0	10	0	-6
Cc1ccc(S(C)(=O)=NC(=O)c2cnc3c(c(C)nn3C)c2SC(C)C)cc1 (stereo unspecified)	2	-89	-1	2
Nc1nc(NCc2ccco2)n[nH]1	6	94*	0	90*
CCCc1c(SC(=O)N(C)C)ccc(C(C)=O)c1O	-1	-63	0	6
COc1ccccc1NC(=S)Nc1ccccn1	4	-22	-1	2
O=S(=O)(Nc1ccc(N2CCCCC2)cc1)c1ccccc1	6	101*	0	13
Cc1ccc(S(=O)(=O)Nc2ccccc2N2CCCCC2)cc1Cl	0	-15	.	9
CCCOc1ccc(NC(C)=O)cc1	5	3	5.0*	-4
Cc1csc2sc(C=N/C(C#N)=C(\N)C#N)c(C)c12	-14	-31	0	3
Cc1nnsc1-c1onc(C)c1-c1nc(-c2ccc([N+](=O)[O-])o2)no1	-1	-39	-1	3
O=C(N/N=C/c1cc(Cl)cc(Cl)c1O)C(=O)Nc1ccc(Cl)c(Cl)c1	-82	-66	4.1*	-1
SMILES	PME-1 Maybr inh	Nox1 inh	NOTCH agonist	Luminol counter
Cc1nn(C)c(C)c1Nc1n[nH]c(N)n1	-5	77*	0	22
CCOC(=O)C1=C(C)OC(N)=C(C#N)C1c1ccc(Cl)cc1 (stereo unspecified)	4	13	0	-4
COc1ccc(C(=O)CSc2n[nH]c(=O)n2Cc2ccco2)cc1	3	5	2.2*	-2
O=C(Nc1ccc(Cl)cc1)Oc1ccccc1N1CCSCC1	-2	92*	0	4
O=C(Nc1c(F)cc(F)cc1Br)c1ccc(Cl)c(Cl)c1	-1	-36	0	0
NC(=O)c1cccc(CSCc2csc3ccccc23)c1	1	-14	0	-3
O=[N+]([O-])c1cc(C(F)(F)F)ccc1Oc1ccc(-c2nnco2)cc1	17	77*	-1	-1
COc1ccc(Br)c(C(=O)/C(C#N)=C/c2ccc(N(C)C)cc2)c1	8	-3	0	24
O=[N+]([O-])c1cc(Cl)c(N2CCOCC2)cc1N1CCOCC1	-4	-74	6.3*	7
Cc1c(CC(=O)Nc2ccccc2)sc2ccccc12	3	-18	-1	0
O=C(c1ccco1)c1coc2ccc(O)cc12	-1	-6	0	10
COC(=O)CC(CC(=O)OC)(c1cc(C)c(O)c(C)c1)c1cc(C)c(O)c(C)c1	7	21	-1	77*
Nc1nc(-c2cccc([N+](=O)[O-])c2)cs1	7	15	0	4
O=C(Cc1csc2ccccc12)Nc1ccc(F)cc1	58*	-64	0	2

Assay outcomes as filed in PubChem.
